Results published in PubChem BioAssay (NCATS).
Records with an inconclusive call do not appear. Active and inactive are the calls of the source. Unless noted, calls come from the whole dose curve.

Legend:
[1] = Natriuretic polypeptide receptor (hNpr1) antagonism - Pilot counterscreen GloSensor control cell line (AID 1347045); note: series mostly up to about 38 µM
Method in brief: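 This counterscreen uses HEK293 cells expressing the GIP/pGS-40F cGMP biosensor. Compound-treated cells are challenged with 50 uM sodium nitroprusside, and the luciferase signal is compared before and after stimulation.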

[2] = molecular target: Atrial natriuretic peptide receptor 1 (Homo sapiens) (UniProt P16066); assay: Natriuretic polypeptide receptor (hNpr1) antagonism - Pilot screen (AID 1347049);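 note: agonist-evoked cGMP luminescence read 20 min after hNppA addition; series mostly up to about 58 µM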
Method in brief: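 HEK293 cells co-expressing hNpr1 and the GloSensor pGS-40F cGMP luciferase sensor were preloaded with 2% GloSensor reagent for 2 h. Compounds were added for 30 min at room temperature, then cells were stimulated with 0.1 nM hNppA for 20 min before luminescence readout.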

[3] = molecular target: Atrial natriuretic peptide receptor 2 (Homo sapiens) (UniProt P20594); assay: Natriuretic polypeptide receptor (hNpr2) antagonism - Pilot subtype selectivity assay (AID 1347050)
Method in brief: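 cGMP-sensor HEK293/hNpr2 cells; 2% GloSensor reagent 2 h RT; compounds 30 min; baseline luminescence read; 1 nM hNppC agonist 20 min RT; final luminescence read by CCD camera. Antagonism = reduced post-agonist signal.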

[4] = NS1 protein of Zika virus - qHTS assay to identify small molecule inhibitors in human HEK 293 cells (AID 1347053; active = well fitted curve in the direction sought with a large enough effect; an effect the other way counts as inactive or inconclusive; note: series mostly up to about 46 µM; nearly all actives have a fitted effect of over 55% in size)
Method in brief: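 Following 20 h seeding, HEK 293 cells took compound, then 1 h later ZIKV MR766 (MOI = 0.5). Incubation ran 24 h at 37 C before TR-FRET detection of NS1; a drop in signal indicates inhibition.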

[5] = molecular target: T1, Tyrosine-protein phosphatase non-receptor type substrate 1 (Homo sapiens) + Leukocyte surface antigen CD47 (Homo sapiens) (UniProt P78324+Q08722); assay: CD47-SIRPalpha protein protein interaction - LANCE assay qHTS validation (AID 1347057; active = well fitted curve in the direction sought with a large enough effect in the signal ratio, with a control signal flat, not every such curve was filed as active; the % refers to the signal ratio; note: series mostly up to about 38 µM)
Method in brief: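 First, His-tagged CD47 and Eu-labelled anti-His antibody met the compound for 30 min; next, site-specifically biotinylated SIRPalpha was added for 30 min; finally streptavidin-APC was added before reading the TR-FRET ratio.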

[6] = molecular target: T1, Tyrosine-protein phosphatase non-receptor type substrate 1 (Homo sapiens) + Leukocyte surface antigen CD47 (Homo sapiens); assay: CD47-SIRPalpha protein protein interaction - HTRF assay qHTS validation (AID 1347058; active = well fitted curve in the direction sought with a large enough effect in the signal ratio, not every such curve was filed as active; the % refers to the signal ratio; note: series mostly up to about 38 µM)
Method in brief: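 TR-FRET read (Ch1/Ch2 ratio) of soluble extracellular CD47 and Avi-biotinylated SIRPalpha domains in PBS pH 7.4 with 0.05% IGEPAL; 7-point compound titration. Sequential 30 min room-temperature steps; non-biotinylated SIRPalpha as control inhibitor.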

[7] = molecular target: T1, Tyrosine-protein phosphatase non-receptor type substrate 1 (Homo sapiens) + Leukocyte surface antigen CD47 (Homo sapiens); assay: CD47-SIRPalpha protein protein interaction - Alpha assay qHTS validation (AID 1347059; active = well fitted curve in the direction sought with a large enough effect; an effect the other way counts as inactive or inconclusive;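 note: bead proximity luminescence from CD47 binding SIRPalpha after compound preincubation with SIRPalpha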)
Method in brief: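 Soluble extracellular domains: Avi-tag biotinylated SIRPalpha (25 nM) preincubated 30 min RT with compound, then 6His-CD47 (12.5 nM) 30 min; Ni-NTA acceptor and streptavidin donor beads (10 ug/mL) 30 min, AlphaScreen read. PBS pH 7.4, 0.05% IGEPAL.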

[8] = molecular target: Parathyroid hormone/parathyroid hormone-related peptide receptor (Homo sapiens) (UniProt Q03431); assay: qHTS for PTHR1 Agonists: Optimization Screen against the NCGC LOPAC library (AID 1347079; active = well fitted curve in the direction sought with a large enough effect; an effect the other way counts as inactive or inconclusive;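 note: GloSensor cAMP luminescence in HEK-293 GP2 cells expressing human PTHR1 with IBMX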)
Method in brief: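 Compounds were tested across a qHTS titration. PTHR1-expressing GP2 cells report cAMP rises via GloSensor luminescence after 1 hr compound exposure at 37C with IBMX present.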

[9] = qHTS for Inhibitors of the Functional Ribonucleoprotein Complex (vRNP) of Lassa (LASV) Arenavirus: LASV Primary Screen - GLuc reporter signal (AID 1347082; calls by dose curve; tested in HEK293 reporter line; note: series mostly up to about 57 µM; nearly all actives have a fitted effect of over 60% in size)
[10] = qHTS for Inhibitors of the Functional Ribonucleoprotein Complex (vRNP) of Lassa (LASV) Arenavirus: Viability assay - alamar blue signal for LASV Primary Screen (AID 1347083; calls by dose curve; tested in HEK293 reporter line; note: series mostly up to about 57 µM; nearly all actives have a fitted effect of over 80% in size)
[11] = qHTS for Inhibitors of the Functional Ribonucleoprotein Complex (vRNP) of Lymphocytic Choriomeningitis Arenaviruses (LCMV): Viability assay - alamar blue signal for LCMV Primary Screen (AID 1347085; calls by dose curve; tested in HEK293 reporter line; note: series mostly up to about 57 µM; nearly all actives have a fitted effect of over 80% in size)
[12] = molecular target: Nucleoprotein (Lymphocytic choriomeningitis virus (strain Armstrong)) (UniProt P09992); assay: qHTS for Inhibitors of the Functional Ribonucleoprotein Complex (vRNP) of Lymphocytic Choriomeningitis Arenaviruses (LCMV): LCMV Primary Screen - GLuc reporter signal (AID 1347086); note: series mostly up to about 57 µM; nearly all actives have a fitted effect of over 70% in size

Measured: Potency

Chain of Atrial natriuretic peptide receptor 2 (Homo sapiens) (P20594 whole entry, looked up): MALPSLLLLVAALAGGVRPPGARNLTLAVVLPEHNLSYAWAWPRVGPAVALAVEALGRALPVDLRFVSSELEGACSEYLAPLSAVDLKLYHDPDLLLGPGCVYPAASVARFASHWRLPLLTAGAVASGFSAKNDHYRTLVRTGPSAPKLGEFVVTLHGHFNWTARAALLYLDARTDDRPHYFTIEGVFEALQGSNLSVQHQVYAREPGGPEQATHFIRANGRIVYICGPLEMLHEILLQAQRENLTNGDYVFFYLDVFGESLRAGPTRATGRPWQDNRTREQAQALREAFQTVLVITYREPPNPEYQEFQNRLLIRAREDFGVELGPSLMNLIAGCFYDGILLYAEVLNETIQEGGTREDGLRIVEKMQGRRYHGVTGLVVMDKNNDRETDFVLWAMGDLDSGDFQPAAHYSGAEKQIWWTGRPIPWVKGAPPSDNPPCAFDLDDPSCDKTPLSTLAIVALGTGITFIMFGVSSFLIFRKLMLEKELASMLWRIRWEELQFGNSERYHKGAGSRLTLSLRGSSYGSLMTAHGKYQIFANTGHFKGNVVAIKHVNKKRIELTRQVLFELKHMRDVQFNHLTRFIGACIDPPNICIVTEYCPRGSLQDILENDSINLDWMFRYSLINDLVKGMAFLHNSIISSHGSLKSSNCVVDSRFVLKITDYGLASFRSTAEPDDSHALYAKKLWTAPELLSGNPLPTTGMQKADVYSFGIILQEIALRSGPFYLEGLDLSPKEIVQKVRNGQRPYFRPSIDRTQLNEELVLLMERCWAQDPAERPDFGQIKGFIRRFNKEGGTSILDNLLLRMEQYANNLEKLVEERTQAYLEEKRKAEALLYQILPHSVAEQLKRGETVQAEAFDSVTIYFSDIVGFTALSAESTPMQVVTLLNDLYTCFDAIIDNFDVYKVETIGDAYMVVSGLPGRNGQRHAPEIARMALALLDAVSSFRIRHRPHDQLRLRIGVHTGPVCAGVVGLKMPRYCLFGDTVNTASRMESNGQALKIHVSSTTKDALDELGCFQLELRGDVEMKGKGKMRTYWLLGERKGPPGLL
Chain of Atrial natriuretic peptide receptor 1 (Homo sapiens) (P16066 whole entry, looked up): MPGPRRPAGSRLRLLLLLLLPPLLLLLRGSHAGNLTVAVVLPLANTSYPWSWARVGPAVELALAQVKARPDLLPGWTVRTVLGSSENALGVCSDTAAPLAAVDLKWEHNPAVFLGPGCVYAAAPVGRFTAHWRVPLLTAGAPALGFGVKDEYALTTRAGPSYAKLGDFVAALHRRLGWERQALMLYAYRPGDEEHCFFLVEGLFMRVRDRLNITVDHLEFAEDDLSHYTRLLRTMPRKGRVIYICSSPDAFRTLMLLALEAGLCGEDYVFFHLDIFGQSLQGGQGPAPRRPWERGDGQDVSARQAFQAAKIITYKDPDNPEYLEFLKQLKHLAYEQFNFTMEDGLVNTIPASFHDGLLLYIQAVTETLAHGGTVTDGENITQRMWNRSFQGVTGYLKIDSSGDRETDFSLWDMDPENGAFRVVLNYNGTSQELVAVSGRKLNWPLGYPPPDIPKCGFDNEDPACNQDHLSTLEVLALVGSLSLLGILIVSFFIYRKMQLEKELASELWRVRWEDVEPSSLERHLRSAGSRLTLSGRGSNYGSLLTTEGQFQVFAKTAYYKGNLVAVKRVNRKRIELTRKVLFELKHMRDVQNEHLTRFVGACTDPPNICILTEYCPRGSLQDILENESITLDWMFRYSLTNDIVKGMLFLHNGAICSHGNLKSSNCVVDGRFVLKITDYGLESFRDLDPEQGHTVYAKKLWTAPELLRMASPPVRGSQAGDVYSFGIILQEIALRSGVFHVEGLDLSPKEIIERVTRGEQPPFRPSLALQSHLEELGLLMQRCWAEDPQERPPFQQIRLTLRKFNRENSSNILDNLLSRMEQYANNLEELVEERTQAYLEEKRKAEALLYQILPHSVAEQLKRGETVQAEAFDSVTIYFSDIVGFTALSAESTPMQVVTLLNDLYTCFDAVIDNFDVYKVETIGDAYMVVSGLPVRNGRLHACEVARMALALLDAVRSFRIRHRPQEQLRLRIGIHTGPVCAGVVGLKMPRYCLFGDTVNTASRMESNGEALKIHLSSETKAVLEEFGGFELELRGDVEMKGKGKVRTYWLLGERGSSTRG
Chain of Parathyroid hormone/parathyroid hormone-related peptide receptor (Homo sapiens) (Q03431 whole entry, looked up): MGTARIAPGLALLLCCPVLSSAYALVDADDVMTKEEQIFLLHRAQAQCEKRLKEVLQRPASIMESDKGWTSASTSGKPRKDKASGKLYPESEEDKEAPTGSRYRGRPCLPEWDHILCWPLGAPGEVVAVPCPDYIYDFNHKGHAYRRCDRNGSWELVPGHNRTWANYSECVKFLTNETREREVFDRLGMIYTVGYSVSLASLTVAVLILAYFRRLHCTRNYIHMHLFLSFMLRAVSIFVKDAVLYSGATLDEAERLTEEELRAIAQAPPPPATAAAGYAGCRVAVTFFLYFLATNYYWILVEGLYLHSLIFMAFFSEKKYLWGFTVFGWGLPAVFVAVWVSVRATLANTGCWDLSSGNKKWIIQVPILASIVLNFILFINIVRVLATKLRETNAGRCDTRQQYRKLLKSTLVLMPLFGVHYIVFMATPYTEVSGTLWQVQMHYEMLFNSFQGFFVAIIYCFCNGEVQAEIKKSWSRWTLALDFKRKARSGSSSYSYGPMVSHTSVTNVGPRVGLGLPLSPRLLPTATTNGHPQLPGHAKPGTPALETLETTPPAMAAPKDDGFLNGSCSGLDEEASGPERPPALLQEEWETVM
T1 sequence (P78324 whole entry, looked up): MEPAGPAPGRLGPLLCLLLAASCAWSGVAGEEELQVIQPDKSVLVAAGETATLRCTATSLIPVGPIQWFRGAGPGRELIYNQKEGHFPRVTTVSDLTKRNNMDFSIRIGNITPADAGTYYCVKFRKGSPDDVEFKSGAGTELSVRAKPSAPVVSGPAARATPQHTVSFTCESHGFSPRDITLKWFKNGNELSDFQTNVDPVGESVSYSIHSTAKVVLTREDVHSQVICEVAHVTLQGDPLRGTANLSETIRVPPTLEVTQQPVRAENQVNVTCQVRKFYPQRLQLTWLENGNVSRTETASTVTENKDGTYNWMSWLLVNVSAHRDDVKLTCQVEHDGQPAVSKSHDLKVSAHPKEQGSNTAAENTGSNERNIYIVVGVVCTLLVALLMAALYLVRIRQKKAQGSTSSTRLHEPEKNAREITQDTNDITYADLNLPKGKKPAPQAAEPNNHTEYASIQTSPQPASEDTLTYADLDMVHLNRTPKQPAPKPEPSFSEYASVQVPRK
T1 sequence (Q08722 whole entry, looked up): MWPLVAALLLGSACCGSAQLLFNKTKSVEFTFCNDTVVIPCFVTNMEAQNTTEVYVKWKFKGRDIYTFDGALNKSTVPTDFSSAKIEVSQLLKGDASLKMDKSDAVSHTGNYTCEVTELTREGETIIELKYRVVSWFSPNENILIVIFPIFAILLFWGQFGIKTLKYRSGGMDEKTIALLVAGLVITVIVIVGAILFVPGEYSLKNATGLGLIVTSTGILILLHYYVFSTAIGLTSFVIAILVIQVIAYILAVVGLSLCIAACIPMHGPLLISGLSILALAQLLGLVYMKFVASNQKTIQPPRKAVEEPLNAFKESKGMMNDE
Chain of Nucleoprotein (Lymphocytic choriomeningitis virus (strain Armstrong)) (P09992 whole entry, looked up): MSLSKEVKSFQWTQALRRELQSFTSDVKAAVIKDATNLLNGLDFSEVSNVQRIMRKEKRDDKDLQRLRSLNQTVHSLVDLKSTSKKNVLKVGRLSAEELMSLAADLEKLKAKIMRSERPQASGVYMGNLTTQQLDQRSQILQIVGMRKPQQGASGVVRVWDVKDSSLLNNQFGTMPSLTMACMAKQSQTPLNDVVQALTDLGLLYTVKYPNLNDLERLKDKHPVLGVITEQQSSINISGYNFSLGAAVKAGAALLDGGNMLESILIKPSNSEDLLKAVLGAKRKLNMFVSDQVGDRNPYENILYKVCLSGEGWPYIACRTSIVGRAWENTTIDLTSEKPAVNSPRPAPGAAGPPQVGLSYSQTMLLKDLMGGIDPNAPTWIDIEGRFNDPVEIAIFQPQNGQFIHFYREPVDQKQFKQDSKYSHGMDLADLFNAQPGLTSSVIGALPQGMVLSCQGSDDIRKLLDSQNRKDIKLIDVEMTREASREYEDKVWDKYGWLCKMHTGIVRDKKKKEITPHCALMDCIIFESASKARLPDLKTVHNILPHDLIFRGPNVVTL

CS(=N)(=O)CC[C@H](N)C(=O)O (stereo partly specified)
inactive: [1] | [2] | [3] | [4] | [5] | [6] | [7] | [8] | [9] | [10] | [11] | [12]

NCCc1c[nH]c2ccccc12
inactive: [1] | [2] | [3] | [4] | [5] | [6] | [7] | [8] | [9] | [10] | [11] | [12]

O=C1CCCN1CC#CCN1CCCC1
inactive: [1] | [2] | [3] | [4] | [5] | [6] | [7] | [8] | [9] | [10] | [11] | [12]

O=C(O)Cc1cnc[nH]1
inactive: [1] | [2] | [3] | [4] | [5] | [6] | [7] | [8] | [9] | [10] | [11] | [12]

CCOP(=O)(NC(C)C)Oc1ccc(SC)c(C)c1 (stereo unspecified)
inactive: [4] | [9] | [10] | [11] | [12]

C[C@@H]1O[C@H](C[N+](C)(C)C)C[C@H]1O
inactive: [1] | [2] | [3] | [4] | [5] | [6] | [7] | [8] | [9] | [10] | [11] | [12]

C#CCOC(=O)C1=CCCN(C)C1
inactive: [1] | [2] | [3] | [4] | [5] | [6] | [7] | [8] | [9] | [10] | [11] | [12]

c1ccc2sc(C3(N4CCCCC4)CCCCC3)cc2c1
inactive: [1] | [2] | [3] | [4] | [5] | [6] | [7] | [8] | [9] | [10] | [11] | [12]

C[C@@H](N)Cc1cnc[nH]1
inactive: [1] | [2] | [3] | [5] | [6] | [7] | [8] | [9] | [10] | [11] | [12]

O=C(Cc1ccc(Cl)c(Cl)c1)N1CCCCC1CN1CCCC1 (stereo unspecified)
inactive: [1] | [2] | [3] | [4] | [5] | [6] | [7] | [8] | [9] | [10] | [11] | [12]

NC(CP(=O)(O)O)C(=O)O (stereo unspecified)
inactive: [1] | [2] | [3] | [5] | [6] | [7] | [8] | [9] | [10] | [11] | [12]

CCCN1CCO[C@@H]2c3cc(O)ccc3OC[C@H]21
inactive: [1] | [2] | [3] | [4] | [5] | [6] | [7] | [8] | [9] | [10] | [11] | [12]

Cc1nccc2c1[nH]c1ccccc12
inactive: [1] | [2] | [3] | [5] | [6] | [7] | [8] | [9] | [10] | [11] | [12]

CC(C)NC(C)Cc1ccc(I)cc1 (stereo unspecified)
inactive: [1] | [3] | [4] | [5] | [6] | [7] | [8] | [9] | [10] | [11] | [12]

CNCCc1c[nH]c2ccc(O)cc12
inactive: [1] | [2] | [3] | [4] | [5] | [6] | [7] | [8] | [9] | [10] | [11] | [12]

NC(=NCCC[C@H](N)C(=O)O)N[N+](=O)[O-]
inactive: [1] | [2] | [3] | [4] | [5] | [6] | [7] | [8] | [9] | [10] | [11] | [12]
